PubChem BioAssay (NCI)
About 83,000 compounds went through this panel and 20% of them were active in at least one assay; those are over-represented in the sample as a whole.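 Step 1: grow cells in 96-well plates. Step 2: add test compound at a single concentration. Step 3: incubate 48 h. Step 4: record percent growth.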 Active and inactive are the calls of the source. The calls were made as follows: active = growth percent below 10; inactive = the rest.

How the values were obtained:
Assay in all cases: NCI-60 one-dose screen, 48 h (100 = growth as untreated, 0 = no growth, -100 = all killed)
Conditions in all cases: 10 µM unless noted
T-47D breast = system: T-47D breast
BT-549 breast = system: BT-549 breast
MDA-MB-435 melanoma = system: MDA-MB-435 melanoma
SW-620 colon = system: SW-620 colon
MCF7 breast = system: MCF7 breast
HCT-116 colon = system: HCT-116 colon
HCC-2998 colon = system: HCC-2998 colon
KM12 colon = system: KM12 colon

Measured: growth

c1cncc(-c2nc3ccccc3[nH]2)c1
inactive: T-47D breast 103% | BT-549 breast 100% | MDA-MB-435 melanoma 121% | SW-620 colon 85.1% | MCF7 breast 85.1% | HCT-116 colon 93.8% | HCC-2998 colon 92.2% | KM12 colon 97.5%

O=C(O)c1cn(C2CC2)c2cc(N3CCN(C(=O)CSc4nc(NS(=O)(=O)c5ccccc5)cc(=O)[nH]4)CC3)c(F)cc2c1=O
inactive: T-47D breast 116% | BT-549 breast 99% | MDA-MB-435 melanoma 90.1% | SW-620 colon 99.9% | HCC-2998 colon 91.7% | KM12 colon 91.6%

CN(C)c1ccc(/C=N/N=C(N)N)cc1
inactive: T-47D breast 81.9% | BT-549 breast 93.3% | SW-620 colon 37.4% | MCF7 breast 31.9% | HCT-116 colon 52.8% | HCC-2998 colon 68.2% | KM12 colon 42.6%
active: MDA-MB-435 melanoma -13.9%

COc1cc(/C=C\c2cc(/C=C\c3ccc(O)c(OC)c3)n(C(=O)CNc3ccccc3OC)n2)ccc1O
active: MDA-MB-435 melanoma 6.34%
inactive: T-47D breast 91.8% | BT-549 breast 66% | SW-620 colon 36.4% | HCC-2998 colon 112% | KM12 colon 46.2%

COc1ccc(/C=C/C(=O)/C=C(/C=C/c2ccc(OC)c(OC)c2OC)OB(F)F)c(OC)c1OC
inactive: T-47D breast 50.4% | BT-549 breast 31.4% | HCC-2998 colon 59.2% | KM12 colon 22.8%
active: MDA-MB-435 melanoma 0.716% | SW-620 colon 8%

COC(=O)c1oc2c(C(C)=O)c(OCCCN(C)C)ccc2c1C
inactive: T-47D breast 103% | BT-549 breast 215% | MDA-MB-435 melanoma 107% | SW-620 colon 106% | MCF7 breast 148% | HCT-116 colon 53.9% | HCC-2998 colon 116% | KM12 colon 100%

COc1ccc(/C=C/C(=O)c2ccc(NC(=O)CSc3nnc(-c4cc(OC)c(OC)c(OC)c4)o3)cc2)cc1
active: T-47D breast -44.5% | BT-549 breast -3.02% | MDA-MB-435 melanoma -39.2% | SW-620 colon -61.5% | MCF7 breast -30.8% | HCT-116 colon -76.4% | HCC-2998 colon -72% | KM12 colon -91.8%

Nc1nc(-c2cc3c(cc2Cl)NC(=O)/C3=C/c2ccc(Cl)cc2)cs1
inactive: T-47D breast 18.1% | BT-549 breast 26.3% | SW-620 colon 30% | MCF7 breast 16.8% | HCT-116 colon 24.2% | HCC-2998 colon 73.3% | KM12 colon 36%
active: MDA-MB-435 melanoma 1.64%

CCc1ccc(C2=C/C(=C/c3ccc(Cl)cc3)C(=O)N2CCc2ccc(S(N)(=O)=O)cc2)cc1
active: T-47D breast 0.105% | MCF7 breast 6.29%
inactive: BT-549 breast 38% | MDA-MB-435 melanoma 36.7% | SW-620 colon 25.2% | HCT-116 colon 13.6% | HCC-2998 colon 24.8% | KM12 colon 18.8%

O=C(NCCNc1nccc(-c2c(-c3cccc(O)c3)nc3sccn23)n1)c1cc(N2CCOCC2)cc(C(F)(F)F)c1
inactive: T-47D breast 77.7% | BT-549 breast 84.8% | MDA-MB-435 melanoma 34.7% | SW-620 colon 126% | MCF7 breast 85.4% | HCT-116 colon 78.8% | HCC-2998 colon 109% | KM12 colon 97.3%

CN1C(=O)C2(NN=C(c3cccc4ccccc34)S2)c2ccccc21 (stereo not drawn)
inactive: BT-549 breast 30.1% | MDA-MB-435 melanoma 57.8% | SW-620 colon 35.5% | MCF7 breast 24% | HCT-116 colon 14.8% | HCC-2998 colon 51.7% | KM12 colon 30.8%
active: T-47D breast 5.27%

O=C1CCC(c2c(O)cc(O)c3c(=O)c(O)c(-c4ccc(O)c(O)c4)oc23)N1 (stereo not drawn)
inactive: T-47D breast 83.6% | BT-549 breast 112% | MDA-MB-435 melanoma 110% | SW-620 colon 108% | MCF7 breast 95.2% | HCT-116 colon 99.8% | HCC-2998 colon 89.4% | KM12 colon 101%

O=C(NOC1OC(CO)C(O)C(O)C1O)Nc1ccccc1 (stereo not drawn)
inactive: T-47D breast 78.7% | BT-549 breast 110% | MDA-MB-435 melanoma 102% | SW-620 colon 106% | MCF7 breast 87.9% | HCT-116 colon 105% | KM12 colon 105%

O=C(Nc1ccc(-n2cc(-c3ccncc3)c(-c3ccc(O)c(Cl)c3)n2)cc1)Nc1ccc(Cl)c(C(F)(F)F)c1
active: BT-549 breast -19.4% | MDA-MB-435 melanoma -0.731% | HCT-116 colon 6.73% | KM12 colon 6.77%
inactive: T-47D breast 29.2% | SW-620 colon 19.6% | MCF7 breast 15% | HCC-2998 colon 22%

Clc1ccc(OCc2nc(-c3ccccc3)n[nH]2)c(Cl)c1
inactive: T-47D breast 95.6% | BT-549 breast 100% | MDA-MB-435 melanoma 97.7% | SW-620 colon 97% | HCC-2998 colon 99.8% | KM12 colon 101%

Cc1nssc1=S
inactive: T-47D breast 105% | BT-549 breast 110% | MDA-MB-435 melanoma 104% | SW-620 colon 103% | MCF7 breast 93.7% | HCT-116 colon 96.9% | HCC-2998 colon 108% | KM12 colon 108%

COc1cc(-c2nc3sc(C)cn3c2/C=C2\C(=O)Nc3ccccc32)c(Br)c(OC)c1OC
active: MDA-MB-435 melanoma -8.78% | MCF7 breast 1.61%
inactive: T-47D breast 51.5% | BT-549 breast 14.8% | SW-620 colon 21.2% | HCT-116 colon 22% | HCC-2998 colon 97% | KM12 colon 15.1%

COc1ccc(-c2cc(-c3nnc(SC/C(=N\O)c4ccccc4)n3-c3ccccc3)c3ccccc3n2)cc1
inactive: T-47D breast 106% | BT-549 breast 108% | MDA-MB-435 melanoma 108% | SW-620 colon 102% | HCC-2998 colon 103% | KM12 colon 98.9%

Cc1cccc(NC(=O)CCc2ccc(N3C(N)=NC(N)=NC3(C)C)cc2)c1
inactive: T-47D breast 73.1% | BT-549 breast 45.8% | MDA-MB-435 melanoma 25.9% | SW-620 colon 33.5% | MCF7 breast 29.3% | HCT-116 colon 18.9% | HCC-2998 colon 33.3% | KM12 colon 22.7%

Cc1cc(NC(=O)c2cccc(C(F)(F)F)c2)ccc1-n1ccc2c(NC(=O)c3ccccc3)nccc21
inactive: T-47D breast 78.8% | BT-549 breast 88.7% | MDA-MB-435 melanoma 105% | SW-620 colon 110% | MCF7 breast 103% | HCT-116 colon 83.5% | HCC-2998 colon 115% | KM12 colon 100%

N#Cc1c(N)nc2c(c1N)C(c1ccc(Cl)cc1)C1=C(CCCC1=O)N2c1sc2c(c1C#N)CCCC2 (stereo not drawn)
inactive: T-47D breast 96.8% | BT-549 breast 96.1% | MDA-MB-435 melanoma 112% | SW-620 colon 107% | MCF7 breast 99.7% | HCT-116 colon 70.8% | HCC-2998 colon 90.3% | KM12 colon 89.7%

C=C1C(=O)O[C@H]2[C@H]1CC/C(COC(=O)c1cc(OC)c(OC)c(OC)c1)=C\CC[C@@]1(C)O[C@@H]21
inactive: HCC-2998 colon 41.2% | KM12 colon 54.5%
active: T-47D breast -38.7% | BT-549 breast -42% | MDA-MB-435 melanoma -53% | SW-620 colon -49.5% | MCF7 breast -16.5% | HCT-116 colon -84.8%

COc1cc(C(=O)N2CCN(C(=O)c3cc(OC)c(OCc4ccccc4)cc3N)CC2)c(N)cc1OCc1ccccc1
inactive: T-47D breast 114% | BT-549 breast 101% | MDA-MB-435 melanoma 127% | SW-620 colon 119% | MCF7 breast 89.5% | HCT-116 colon 104% | HCC-2998 colon 102% | KM12 colon 109%

CC(=O)Nc1ccc(OC(=O)c2ccccc2O)cc1
inactive: T-47D breast 100% | BT-549 breast 113% | MDA-MB-435 melanoma 98.6% | SW-620 colon 101% | MCF7 breast 99.5% | HCT-116 colon 114% | KM12 colon 99.1%

Cc1cn([C@]2(CF)O[C@H](CO)C2C)c(=O)[nH]c1=O (stereo partly drawn)
inactive: T-47D breast 119% | BT-549 breast 110% | MDA-MB-435 melanoma 133% | SW-620 colon 98.6% | MCF7 breast 120% | HCT-116 colon 100% | HCC-2998 colon 121% | KM12 colon 110%

COc1cc(C(=O)NNC(=O)c2ccccc2C(=O)O)cc(OC)c1OC
inactive: T-47D breast 39.5% | BT-549 breast 58.4% | MDA-MB-435 melanoma 60.4% | SW-620 colon 36.9% | MCF7 breast 30.1% | HCT-116 colon 29% | HCC-2998 colon 68.5% | KM12 colon 36.9%

CN(C)c1ccc2cc(-c3nc4ccccc4s3)c(N)nc2c1
inactive: T-47D breast 48.5% | BT-549 breast 61.8% | SW-620 colon 43.6% | MCF7 breast 19.7% | HCT-116 colon 43.8% | HCC-2998 colon 77.6% | KM12 colon 26.9%
active: MDA-MB-435 melanoma 5.06%

O=C(O)c1cc2ccccc2cc1Nc1ccccc1
inactive: T-47D breast 89.3% | BT-549 breast 113% | MDA-MB-435 melanoma 103% | SW-620 colon 105% | MCF7 breast 76.2% | HCT-116 colon 89.7% | HCC-2998 colon 99.1% | KM12 colon 109%

COc1ccc(-c2ccc(NC(=O)Nc3ccc(Cl)c(C(F)(F)F)c3)c(C)n2)cc1
inactive: T-47D breast 21.5% | BT-549 breast 66.2% | MDA-MB-435 melanoma 71.9% | SW-620 colon 67% | MCF7 breast 36.7% | HCT-116 colon 23.7% | HCC-2998 colon 69.2% | KM12 colon 37.4%

C=CCn1c(SCC(=O)Nc2ccc(/C(C)=N\O)cc2)nnc1-c1cc(-c2ccc(OC)cc2)nc2ccccc12
inactive: BT-549 breast 35.6% | MDA-MB-435 melanoma 46.1% | SW-620 colon 39.4% | HCC-2998 colon 45.8% | KM12 colon 29%
active: T-47D breast -4.63%

COc1ccccc1N1CCN(CC(O)COc2c(Br)c(Br)c(Br)c3c2OC(C)(C)C3)CC1 (stereo not drawn)
inactive: T-47D breast 39.8% | BT-549 breast 98.6% | MDA-MB-435 melanoma 37.2% | SW-620 colon 33.3% | MCF7 breast 26.8% | HCT-116 colon 27.4% | HCC-2998 colon 39.9% | KM12 colon 35.7%

O=c1c2ccccc2sc2c(N3CCCC3)nc3ccccc3c12
inactive: T-47D breast 81.2% | BT-549 breast 111% | MDA-MB-435 melanoma 112% | MCF7 breast 65.8% | HCT-116 colon 78% | HCC-2998 colon 107% | KM12 colon 85.5%

CCOc1ccc(Cc2nccc3cc(OCC)c(OCC)cc23)cc1OCC
inactive: T-47D breast 39.1% | BT-549 breast 49.1% | MDA-MB-435 melanoma 60.2% | MCF7 breast 72.7% | HCT-116 colon 26.5% | HCC-2998 colon 52.2% | KM12 colon 49.3%
